Among all 94,000 compounds or so, about 6,200 (6.6%) were called active. Roughly 31% stayed inconclusive and do not appear here. The call rests on the fitted dose curve; in most records, active means well fitted inhibition curve with a large enough effect; inconclusive means small, poorly fitted or top-dose-only effect; inactive means flat fitted curve, though single readings scatter. This excerpt belongs to a sample that is enriched for actives.
On the % scale 0 is the no-effect control and ±100 the full control effect; potency means the concentration at half of the fitted maximal effect.

This test can be described thus: Cytotoxic Profiling in HEK 293 Cell Line of Diverse Libraries Using Quantitative High-Throughput Screening. Further: nearly all actives have a fitted effect of over 60% in size. As to conditions: HEK 293 viability, ATP luminescence (CellTiter-Glo), 48-72 h; series mostly up to 115 µM; activity change, negative = cytotoxicity: at the top concentration. The source says: Cell-based phenotypic screening is a commonly used approach to discover biological pathways, novel drug targets, chemical probes and high-quality hit-to-lead molecules. Many hits identified from high-throughput screening campaign are ruled out through a series of follow-up potency, selectivity/specificity, and cytotoxicity assays. Prioritization of molecules with little or no cytotoxicity for a more in-depth downstream evaluation influence the future direction of projects, so cytotoxicity profiling of the screening libraries at early stage is essential for increasing the likelihood of candidate success. In this study, we analyzed results from a cell-based cytotoxicity screening campaign, comprising nearly 10,000 compounds in NCATS annotated libraries, and over 100,000 compounds in a diversity library, evaluated in four normal cell lines (HEK 293, NIH 3T3, CRL-7250 and HaCat) and a cancer cell line (KB 3-1, a HeLa subline) with overall screening outcomes, hit rates, pan-activity and selectivity. For the annotated library, we also examined the primary targets and mechanistic pathways regularly associated with cell death. To our knowledge, this is the first study to use high-throughput screening to profile large libraries for cytotoxicity assessment in both normal and cancer cell lines. In summary, the results generated here constitutes a valuable resource for the scientific community and provides insight on identifying cytotoxic compounds with particular mechanisms of action, and prioritizing compounds with suitable cytotoxicity profile for further evaluation.
HEK 293 cells were seeded into white 1536-well plates using a Multidrop Combi peristaltic dispenser (ThermoFisher, Waltham, MA) at a density of 250 cells/well in 5 uL of medium respectively. A pintool (Kalypsys) was used to transfer 23 nL of compound solution to the 1536-well assay plates. After 48 or 72 hr incubation at 37 degree Celsius, 5% CO2 and 95% humidity, 2.5 uL of CellTiter-Glo (Promega) was dispensed into each well using a dispenser (Aspect Automation, St. Paul, MN) with solenoid valves (Lee Valves, Westbrook CT). Plates were left at room temperature for 10 min before imaging the ATP-coupled luminescence using a ViewLux microplate imager (PerkinElmer, Waltham, MA).
(In ATP-based viability assays light output follows the ATP content of the culture.)
As for `Cn1nc(-c2cccs2)cc1[C@H]1CN2CC[C@H]1C[C@@H]2CNC(=O)CCCC(=O)O`, the “outcome” value was “inactive [at 172 µM]”.
With `Cc1ccccc1-c1ccc2n(c1=O)C[C@H]1C[C@@H]2CN(C(=O)CSCC(=O)O)C1`, the “activity change, negative = cytotoxicity” value was -1.03% [at 172 µM] (inactive).
For the compound `O=C([C@H]1CN2CCC1C[C@@H]2Cn1cc(-c2ccccc2)nn1)N1CCOCC1` (some centres undefined), the “activity change, negative = cytotoxicity” value is 0.574% [at 172 µM] (inactive).
For the compound `O=C(Nc1ccccc1)[C@H]1CN2CCC1C[C@@H]2Cn1cc(CO)nn1` (some centres undefined), the “activity change, negative = cytotoxicity” value is -2.81% [at 172 µM] (inactive).
Turning to `COc1ccc(C(=O)NC[C@H]2C[C@@H]3CCN2C[C@@H]3c2cc(-c3ccccc3)nn2C)cc1`, the Potency was 89.1 µM (active).
For `CCCSc1ncc(CN2CC[C@H]3CNC[C@H]32)cn1`, the “activity change, negative = cytotoxicity” value is -10.3% (inactive).
Turning to `Cc1ccc([C@@H]2CN(Cc3ncc[nH]3)[C@@H]3C4CCN(CC4)[C@@H]32)cc1`, the “activity change, negative = cytotoxicity” value is 3.55% (inactive).
As to `COc1ccccc1-c1cc([C@H]2CN3CC[C@H]2C[C@@H]3CNC(C)=O)n(C)n1`, the “activity change, negative = cytotoxicity” value is -4.81% [at 172 µM] (inactive).
With `O=C(Nc1ccc2n(c1=O)C[C@H]1C[C@@H]2CN(C(=O)c2ccccn2)C1)c1ccc(F)cc1`, the “activity change, negative = cytotoxicity” value is -3.73% [at 172 µM] (inactive).
Regarding `CC(C)NC(=O)NC[C@H]1C[C@@H]2CCN1C[C@@H]2CN1CCCC1`, the “activity change, negative = cytotoxicity” value is 2.65% [at 172 µM] (inactive).
Regarding `O=S1(=O)NCC2(CCN(Cc3ccc(Cl)s3)C2)Oc2ncccc21` (centres undefined), the outcome was inactive.
As to `Cc1nc(-c2ccc(C(F)(F)F)cc2)cc([C@H]2CN3CC[C@H]2C[C@@H]3CNC(=O)c2ccco2)n1`, the Potency was 20 µM (active).
Regarding `CC(=O)NCCNC(=O)[C@H]1CN2CCC1C[C@@H]2Cn1cc(-c2ccc(C(C)(C)C)cc2)nn1` (some centres undefined), the “activity change, negative = cytotoxicity” value is -3.54% (inactive).
Consider `CN(CCc1ccccn1)C[C@H]1CN2CC[C@H]1C[C@@H]2CNC(=O)c1ccccc1`, for which the “activity change, negative = cytotoxicity” value was -30% [at 172 µM] (inactive).
Consider `COc1ccccc1-c1ccc(N2CC3CC(C2)c2cccc(=O)n2C3)nn1` (centres undefined), for which the “activity change, negative = cytotoxicity” value is 1.75% (inactive).
For `COc1cccc(C(=O)N2CCC3(CC2)NCc2ccccc2-n2ccnc23)c1`, the “activity change, negative = cytotoxicity” value was -24.7% (inactive).
On to `C#CCN1C(=O)[C@@H]2[C@H](c3ccccc31)[C@@H](C(=O)OCC)[C@@H](c1ccccc1)N2C(=O)COC`, for which the Potency is 44.7 µM (active).
Still for that read-out and setting: then `C=CCN(C)C[C@H]1CN2CC[C@H]1C[C@@H]2CNC(=O)Nc1cccc(SC)c1`, with 63.1 µM (active).
`CC[C@H]1CN2CC[C@H]1C[C@@H]2CNCc1cccc(C#N)c1`: the “activity change, negative = cytotoxicity” value is -0.0855% [at 230 µM] (inactive).
On to `O=C(NC[C@H]1C[C@@H]2CCN1C[C@@H]2CN1CCN(c2ncccn2)CC1)c1ccc(C(F)(F)F)cc1`, for which the “activity change, negative = cytotoxicity” value is -17.4% (inactive).
As to `CC[C@H]1CN2CC[C@H]1C[C@@H]2CNC(=O)c1ccc(N(C)C)cc1`, the “activity change, negative = cytotoxicity” value is 4.54% [at 172 µM] (inactive).
On the same count and under the same terms, then `COCC(=O)NC[C@H]1C[C@@H]2CCN1C[C@@H]2CN1CCN(C)CC1`, with -12.1% [at 172 µM] (inactive).
For `FC(F)(F)CN1C2CCC1CN(c1cccc(Cl)n1)C2`, the compound was classed as inactive.
For the compound `Cn1nc(-c2ccc(F)cc2)cc1[C@H]1CN2CC[C@H]1C[C@@H]2CNCc1ccccn1`, the Potency is 63.1 µM (active).
Regarding `COc1ccc(-c2cc([C@H]3CN4CC[C@H]3C[C@@H]4CNC(=O)C3CC3)n(C)n2)cc1OC`, the “activity change, negative = cytotoxicity” value was -9.12% [at 172 µM] (inactive).
Take `CC(C)N1C[C@@H]2OCC(=O)N(Cc3cccnc3)[C@@H]2C1`: the “activity change, negative = cytotoxicity” value was -2.45% [at 230 µM] (inactive).
Regarding `Cn1nc(-c2cccs2)cc1[C@H]1CN2CC[C@H]1C[C@@H]2CNC(=O)Nc1ccccc1`, the Potency is 112 µM (active).
In the case of `Nc1cccc(-c2cn(C[C@H]3CC4CCN3C[C@@H]4C(=O)NCc3ccc(F)cc3)nn2)c1` (some centres undefined), the “activity change, negative = cytotoxicity” value is -7.43% [at 172 µM] (inactive).
As for `CCCCc1cn(C[C@H]2C[C@@H]3CCN2C[C@@H]3C(=O)NCCNC(C)=O)nn1`, the “activity change, negative = cytotoxicity” value is -2.52% [at 172 µM] (inactive).
The same measure, in the same setting: the value for `CC1=NOC2(CCN(Cc3c[nH]c4ccccc34)CC2)C1` was 4.67% [at 172 µM] (inactive); that for `C[S+](=O)([O-])N1CCC2(CC1)CC(c1cccnc1)=NO2` was 0.463% (inactive).
With `CN(C)C(=O)[C@H]1CN2CCC1C[C@@H]2Cn1cc(-c2ccc(-c3ccccc3)cc2)nn1` (some centres undefined), the “activity change, negative = cytotoxicity” value is -17.4% [at 172 µM] (inactive).
Turning to `CN(C)[C@@H]1CN(C(=O)Cc2ccc(F)cc2)C[C@H]1CO`, the call was inactive.
`Cc1nc(-c2ccccc2)cc([C@H]2CN3CC[C@H]2C[C@@H]3CNC2CCN(C)CC2)n1`: the Potency is 28.2 µM (active).
`O=C([C@H]1CN2CCC1C[C@@H]2Cn1cc(CCO)nn1)N1CCCC1` (some centres undefined): the “outcome” value was “inactive [at 172 µM]”.
For `O=C(COc1ccccc1)N1C[C@@H]2C[C@H](C1)c1c(-c3ccccc3F)ccc(=O)n1C2`, the “activity change, negative = cytotoxicity” value is -23.1% [at 172 µM] (inactive).
On to `COc1ccc(-c2cc([C@H]3CN4CC[C@H]3C[C@@H]4CNC(=O)c3ccccc3)n(C)n2)cc1OC`, for which the “activity change, negative = cytotoxicity” value was -10.2% (inactive).
On the same count and under the same terms, the value for `O=C(Nc1ccc(Cl)cc1)N1C[C@@H]2C[C@H](C1)c1c(-c3ccccc3F)ccc(=O)n1C2` was -4.3% (inactive).
Regarding `CCNC(=O)N1CC2CN(C(C)C)CC(C1)O2`, the “activity change, negative = cytotoxicity” value was -6.72% (inactive).
On the same count and under the same terms, the value for `CN1C[C@H]2CN(Cc3cnn(C)c3)CCN2C1=O` was -15.1% [at 230 µM] (inactive).
As for `COc1ccccc1-c1cc([C@H]2CN3CC[C@H]2C[C@@H]3CNC(=O)c2ccco2)nc(C)n1`, the “activity change, negative = cytotoxicity” value is -23.8% [at 172 µM] (inactive).
In the case of `CNC1CCOCC1`, the “outcome” value is “inactive [at 287 µM]”.
For `COc1ccc(CC(=O)N2C[C@@H]3CC[C@H](C2)N(CC2CCC2)C3)c(OC)c1`, the “activity change, negative = cytotoxicity” value was -22.9% (inactive).
As for `O=C(NC[C@H]1C[C@@H]2CCN1C[C@@H]2CN1CCC(Cc2ccccc2)CC1)c1ccco1`, the “activity change, negative = cytotoxicity” value was -25.4% [at 172 µM] (inactive).
With `Cc1nc(-c2ccccc2)cc([C@H]2CN3CC[C@H]2C[C@@H]3CNC2CCOCC2)n1`, the Potency was 31.6 µM (active).
As for `CN(Cc1ccccc1)C[C@H]1CN2CC[C@H]1C[C@@H]2CNC(=O)Nc1cccc(C#N)c1`, the Potency was 89.1 µM (active).
Regarding `COc1ccccc1-c1cc([C@H]2CN3CC[C@H]2C[C@@H]3CNC(=O)c2ccco2)n(C)n1`, the “activity change, negative = cytotoxicity” value is 4.65% [at 172 µM] (inactive).
`Cc1ccc(C(=O)NC[C@H]2C[C@@H]3CCN2C[C@@H]3c2cc(-c3ccco3)nc(C)n2)cc1`: the Potency was 79.4 µM (active).
In the case of `CCCCOC(=O)N1C[C@H](C(=O)OCC)[C@H]2c3ccccc3N(C)C(=O)[C@]21C`, the “activity change, negative = cytotoxicity” value was -18.1% [at 57.5 µM] (inactive).
Turning to `C=C[C@H]1CN2CC[C@H]1C[C@@H]2CNC(=O)c1ccc(C(F)(F)F)cc1`, the “activity change, negative = cytotoxicity” value is -7.78% [at 172 µM] (inactive).
For the compound `COCC1CN(Cc2ccsc2)CC12CCNCC2` (centres undefined), the “activity change, negative = cytotoxicity” value is -27.7% (inactive).
`Cn1cccc1CN1CCC2(COc3ccncc3[S+](=O)([O-])N2)C1` (centres undefined): the “activity change, negative = cytotoxicity” value was -7.93% (inactive).
As for `Cn1cc(CN2CCN3C(=O)N(c4ccccn4)C[C@H]3C2)cn1`, the “outcome” value is “inactive [at 172 µM]”.
For the compound `CC(=O)Nc1ccc(-c2ccc3n(c2=O)C[C@H]2C[C@@H]3CN(C3CCN(C)CC3)C2)cc1`, the “activity change, negative = cytotoxicity” value was -24.1% [at 172 µM] (inactive).
